Assay [1] deals with Epidermal growth factor receptor (Homo sapiens), P00533 [T790M]. The conditions noted are these: at 1 µM.
Assay [2] deals with Epidermal growth factor receptor (Homo sapiens), P00533 [L858R,T790M]. Particulars: at 0.1 µM.
Assay [3] has the same test system. Particulars: at 1 µM.
Assay [4] addresses Ephrin type-A receptor 2 (Homo sapiens) (UniProt P29317). Particulars: at 0.1 µM.
Assay [5] has the same target. Particulars: at 1 µM.
Assay [6] has as its target T1, Ephrin type-A receptor 3 (Homo sapiens) (UniProt P29320).
T1 sequence (whole entry): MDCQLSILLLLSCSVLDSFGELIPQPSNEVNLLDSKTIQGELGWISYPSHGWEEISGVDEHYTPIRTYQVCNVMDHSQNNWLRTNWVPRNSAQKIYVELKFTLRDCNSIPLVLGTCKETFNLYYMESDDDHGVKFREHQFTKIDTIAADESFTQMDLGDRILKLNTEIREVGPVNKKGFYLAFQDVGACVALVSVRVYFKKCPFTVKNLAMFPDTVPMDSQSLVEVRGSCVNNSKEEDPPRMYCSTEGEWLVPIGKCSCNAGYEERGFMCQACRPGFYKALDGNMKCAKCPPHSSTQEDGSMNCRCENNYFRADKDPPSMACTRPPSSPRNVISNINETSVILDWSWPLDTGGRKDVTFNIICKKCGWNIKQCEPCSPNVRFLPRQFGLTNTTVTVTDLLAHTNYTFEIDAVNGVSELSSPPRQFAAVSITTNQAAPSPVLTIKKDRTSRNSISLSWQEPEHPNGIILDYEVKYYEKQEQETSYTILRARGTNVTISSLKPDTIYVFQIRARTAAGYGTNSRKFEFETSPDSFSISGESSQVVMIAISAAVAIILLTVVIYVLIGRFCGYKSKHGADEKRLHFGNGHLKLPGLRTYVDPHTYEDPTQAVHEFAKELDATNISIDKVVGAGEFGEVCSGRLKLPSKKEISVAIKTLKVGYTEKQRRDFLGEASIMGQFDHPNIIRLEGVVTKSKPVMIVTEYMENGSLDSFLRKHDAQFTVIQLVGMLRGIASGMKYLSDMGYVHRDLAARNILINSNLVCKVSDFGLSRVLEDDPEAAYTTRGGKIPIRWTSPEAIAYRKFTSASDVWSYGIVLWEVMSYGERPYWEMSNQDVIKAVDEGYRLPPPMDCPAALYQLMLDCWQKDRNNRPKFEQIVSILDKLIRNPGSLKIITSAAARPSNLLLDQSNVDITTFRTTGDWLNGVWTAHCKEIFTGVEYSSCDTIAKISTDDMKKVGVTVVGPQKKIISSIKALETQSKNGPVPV
The conditions noted are these: at 0.1 µM.

Assay [7] addresses T1, Ephrin type-A receptor 3 (Homo sapiens). The conditions noted are these: at 1 µM.
In assay [8] the target is Ephrin type-A receptor 4 (Homo sapiens) (UniProt P54764). Particulars: at 0.1 µM.
Sequence of Ephrin type-A receptor 4 (Homo sapiens) (P54764 whole entry): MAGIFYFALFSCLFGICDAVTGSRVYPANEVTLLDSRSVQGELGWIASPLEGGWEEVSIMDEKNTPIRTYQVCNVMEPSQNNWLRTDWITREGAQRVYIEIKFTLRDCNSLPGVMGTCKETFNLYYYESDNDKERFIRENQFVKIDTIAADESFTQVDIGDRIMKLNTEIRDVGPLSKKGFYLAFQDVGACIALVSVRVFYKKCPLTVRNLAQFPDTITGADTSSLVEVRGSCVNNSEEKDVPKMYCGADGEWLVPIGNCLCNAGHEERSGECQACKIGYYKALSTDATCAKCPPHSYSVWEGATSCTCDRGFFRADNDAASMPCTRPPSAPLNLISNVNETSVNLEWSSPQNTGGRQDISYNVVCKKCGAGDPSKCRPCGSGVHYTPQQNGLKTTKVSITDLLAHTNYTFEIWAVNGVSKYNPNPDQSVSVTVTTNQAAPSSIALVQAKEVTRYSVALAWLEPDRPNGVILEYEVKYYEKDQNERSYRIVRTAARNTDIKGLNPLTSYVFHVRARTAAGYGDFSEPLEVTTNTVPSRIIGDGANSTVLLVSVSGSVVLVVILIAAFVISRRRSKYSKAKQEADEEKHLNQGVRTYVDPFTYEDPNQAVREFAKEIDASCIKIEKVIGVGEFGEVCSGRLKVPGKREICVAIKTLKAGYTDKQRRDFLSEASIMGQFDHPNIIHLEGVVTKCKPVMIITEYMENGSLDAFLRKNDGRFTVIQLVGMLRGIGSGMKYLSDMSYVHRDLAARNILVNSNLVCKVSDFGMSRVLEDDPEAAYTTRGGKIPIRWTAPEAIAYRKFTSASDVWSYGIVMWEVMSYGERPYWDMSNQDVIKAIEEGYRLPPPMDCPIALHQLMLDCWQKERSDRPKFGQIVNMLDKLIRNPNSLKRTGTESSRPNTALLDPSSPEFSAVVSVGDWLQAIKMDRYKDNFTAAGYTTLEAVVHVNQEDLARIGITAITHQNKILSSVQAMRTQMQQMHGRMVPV
Assay [9] has the same target. The conditions noted are these: at 1 µM.
The target in assay [10] is T2, Ephrin type-B receptor 2 (Homo sapiens) (UniProt P29323).
T2 sequence (whole entry): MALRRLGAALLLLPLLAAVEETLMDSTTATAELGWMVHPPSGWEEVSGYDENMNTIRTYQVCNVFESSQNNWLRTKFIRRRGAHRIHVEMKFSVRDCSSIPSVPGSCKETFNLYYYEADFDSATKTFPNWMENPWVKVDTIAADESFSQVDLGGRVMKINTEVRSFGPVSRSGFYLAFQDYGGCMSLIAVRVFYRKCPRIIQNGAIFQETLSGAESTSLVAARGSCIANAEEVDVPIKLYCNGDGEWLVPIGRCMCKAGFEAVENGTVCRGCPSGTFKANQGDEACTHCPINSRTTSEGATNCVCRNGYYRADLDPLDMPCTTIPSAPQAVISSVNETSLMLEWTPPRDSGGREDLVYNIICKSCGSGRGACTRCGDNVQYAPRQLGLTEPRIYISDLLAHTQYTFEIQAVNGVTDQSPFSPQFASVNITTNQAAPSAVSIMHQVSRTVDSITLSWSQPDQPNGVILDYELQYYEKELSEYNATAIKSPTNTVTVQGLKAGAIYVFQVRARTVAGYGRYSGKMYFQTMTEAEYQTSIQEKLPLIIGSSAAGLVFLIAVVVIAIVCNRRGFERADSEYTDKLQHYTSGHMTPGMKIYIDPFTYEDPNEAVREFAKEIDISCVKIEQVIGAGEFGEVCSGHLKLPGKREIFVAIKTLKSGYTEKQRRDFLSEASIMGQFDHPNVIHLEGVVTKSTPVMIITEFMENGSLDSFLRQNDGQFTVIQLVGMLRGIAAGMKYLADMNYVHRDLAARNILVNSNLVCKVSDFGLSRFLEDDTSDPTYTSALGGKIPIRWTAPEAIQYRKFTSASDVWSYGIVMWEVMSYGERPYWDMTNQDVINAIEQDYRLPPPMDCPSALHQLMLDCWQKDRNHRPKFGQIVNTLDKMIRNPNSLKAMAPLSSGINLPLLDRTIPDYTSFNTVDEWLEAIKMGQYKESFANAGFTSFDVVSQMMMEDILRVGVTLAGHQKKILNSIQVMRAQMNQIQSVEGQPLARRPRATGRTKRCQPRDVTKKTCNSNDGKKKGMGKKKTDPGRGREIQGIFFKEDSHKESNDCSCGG
Particulars: at 0.1 µM.

The target in assay [11] is T2, Ephrin type-B receptor 2 (Homo sapiens). The conditions noted are these: at 1 µM.
The target of assay [12] is T3, Ephrin type-B receptor 3 (Homo sapiens) (UniProt P54753).
T3 sequence (whole entry): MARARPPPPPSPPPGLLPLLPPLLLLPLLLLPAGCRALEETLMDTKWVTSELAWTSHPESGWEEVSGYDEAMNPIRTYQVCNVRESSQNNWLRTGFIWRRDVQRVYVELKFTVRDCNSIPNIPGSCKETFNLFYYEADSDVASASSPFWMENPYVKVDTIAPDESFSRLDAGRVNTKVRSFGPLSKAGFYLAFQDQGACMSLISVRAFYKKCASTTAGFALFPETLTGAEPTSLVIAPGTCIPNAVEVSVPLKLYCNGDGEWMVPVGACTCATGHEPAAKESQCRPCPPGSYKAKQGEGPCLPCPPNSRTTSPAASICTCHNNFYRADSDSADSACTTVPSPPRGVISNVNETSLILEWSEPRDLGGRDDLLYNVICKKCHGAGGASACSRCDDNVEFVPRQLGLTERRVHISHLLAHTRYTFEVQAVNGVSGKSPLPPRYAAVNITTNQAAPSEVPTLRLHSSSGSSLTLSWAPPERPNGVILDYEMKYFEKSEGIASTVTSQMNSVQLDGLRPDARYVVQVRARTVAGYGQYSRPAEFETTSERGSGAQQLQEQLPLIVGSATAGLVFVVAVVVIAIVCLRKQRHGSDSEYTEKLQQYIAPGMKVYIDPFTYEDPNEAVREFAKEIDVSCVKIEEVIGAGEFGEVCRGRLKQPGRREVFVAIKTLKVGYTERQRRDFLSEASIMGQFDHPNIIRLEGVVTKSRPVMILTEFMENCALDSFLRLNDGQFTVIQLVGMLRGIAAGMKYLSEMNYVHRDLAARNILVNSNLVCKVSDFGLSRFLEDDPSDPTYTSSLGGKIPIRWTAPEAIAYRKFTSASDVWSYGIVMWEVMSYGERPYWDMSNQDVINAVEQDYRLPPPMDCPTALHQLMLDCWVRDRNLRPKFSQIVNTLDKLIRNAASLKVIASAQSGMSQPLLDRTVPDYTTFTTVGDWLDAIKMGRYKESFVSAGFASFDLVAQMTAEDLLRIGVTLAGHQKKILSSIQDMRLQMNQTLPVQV
Particulars: at 0.1 µM.

Assay [13] addresses T3, Ephrin type-B receptor 3 (Homo sapiens). Particulars: at 1 µM.
Assay [14] addresses T4, Ephrin type-B receptor 4 (Homo sapiens) (UniProt P54760).
T4 sequence (whole entry): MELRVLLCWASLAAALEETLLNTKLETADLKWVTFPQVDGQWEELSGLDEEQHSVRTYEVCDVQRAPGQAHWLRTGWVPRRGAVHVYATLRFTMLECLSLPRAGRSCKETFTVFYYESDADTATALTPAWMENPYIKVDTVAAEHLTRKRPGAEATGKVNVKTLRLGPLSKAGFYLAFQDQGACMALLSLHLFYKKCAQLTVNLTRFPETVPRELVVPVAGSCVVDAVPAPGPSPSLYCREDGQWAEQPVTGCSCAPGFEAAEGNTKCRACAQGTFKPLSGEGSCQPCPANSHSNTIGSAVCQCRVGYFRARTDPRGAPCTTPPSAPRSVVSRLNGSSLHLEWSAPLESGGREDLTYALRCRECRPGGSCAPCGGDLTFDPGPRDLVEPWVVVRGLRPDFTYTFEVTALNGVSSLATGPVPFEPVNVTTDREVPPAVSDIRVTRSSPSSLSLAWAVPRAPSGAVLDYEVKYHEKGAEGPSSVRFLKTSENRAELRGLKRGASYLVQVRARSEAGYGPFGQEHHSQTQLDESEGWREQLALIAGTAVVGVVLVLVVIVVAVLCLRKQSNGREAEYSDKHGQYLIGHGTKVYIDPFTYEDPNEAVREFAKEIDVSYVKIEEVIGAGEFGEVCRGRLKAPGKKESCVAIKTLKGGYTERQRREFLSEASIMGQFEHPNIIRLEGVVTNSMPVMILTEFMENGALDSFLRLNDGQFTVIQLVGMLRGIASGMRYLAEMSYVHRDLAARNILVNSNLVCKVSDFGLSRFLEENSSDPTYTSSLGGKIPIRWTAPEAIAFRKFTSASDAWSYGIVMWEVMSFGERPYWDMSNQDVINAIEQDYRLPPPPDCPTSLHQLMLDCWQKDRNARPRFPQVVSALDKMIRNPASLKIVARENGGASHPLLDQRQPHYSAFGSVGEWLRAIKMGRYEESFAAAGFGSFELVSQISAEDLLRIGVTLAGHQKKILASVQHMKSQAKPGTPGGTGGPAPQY
Particulars: at 0.1 µM.

In assay [15] the target is T4, Ephrin type-B receptor 4 (Homo sapiens). Particulars: at 1 µM.
Assay [16] has as its target Receptor tyrosine-protein kinase erbB-2 (Homo sapiens) (UniProt P04626). Particulars: at 0.1 µM.
Assay [17] shares this target. Particulars: at 1 µM.
For assay [18], the target named is Receptor tyrosine-protein kinase erbB-4 (Homo sapiens) (UniProt Q15303). Particulars: at 0.1 µM.
Sequence of Receptor tyrosine-protein kinase erbB-4 (Homo sapiens) (Q15303 whole entry): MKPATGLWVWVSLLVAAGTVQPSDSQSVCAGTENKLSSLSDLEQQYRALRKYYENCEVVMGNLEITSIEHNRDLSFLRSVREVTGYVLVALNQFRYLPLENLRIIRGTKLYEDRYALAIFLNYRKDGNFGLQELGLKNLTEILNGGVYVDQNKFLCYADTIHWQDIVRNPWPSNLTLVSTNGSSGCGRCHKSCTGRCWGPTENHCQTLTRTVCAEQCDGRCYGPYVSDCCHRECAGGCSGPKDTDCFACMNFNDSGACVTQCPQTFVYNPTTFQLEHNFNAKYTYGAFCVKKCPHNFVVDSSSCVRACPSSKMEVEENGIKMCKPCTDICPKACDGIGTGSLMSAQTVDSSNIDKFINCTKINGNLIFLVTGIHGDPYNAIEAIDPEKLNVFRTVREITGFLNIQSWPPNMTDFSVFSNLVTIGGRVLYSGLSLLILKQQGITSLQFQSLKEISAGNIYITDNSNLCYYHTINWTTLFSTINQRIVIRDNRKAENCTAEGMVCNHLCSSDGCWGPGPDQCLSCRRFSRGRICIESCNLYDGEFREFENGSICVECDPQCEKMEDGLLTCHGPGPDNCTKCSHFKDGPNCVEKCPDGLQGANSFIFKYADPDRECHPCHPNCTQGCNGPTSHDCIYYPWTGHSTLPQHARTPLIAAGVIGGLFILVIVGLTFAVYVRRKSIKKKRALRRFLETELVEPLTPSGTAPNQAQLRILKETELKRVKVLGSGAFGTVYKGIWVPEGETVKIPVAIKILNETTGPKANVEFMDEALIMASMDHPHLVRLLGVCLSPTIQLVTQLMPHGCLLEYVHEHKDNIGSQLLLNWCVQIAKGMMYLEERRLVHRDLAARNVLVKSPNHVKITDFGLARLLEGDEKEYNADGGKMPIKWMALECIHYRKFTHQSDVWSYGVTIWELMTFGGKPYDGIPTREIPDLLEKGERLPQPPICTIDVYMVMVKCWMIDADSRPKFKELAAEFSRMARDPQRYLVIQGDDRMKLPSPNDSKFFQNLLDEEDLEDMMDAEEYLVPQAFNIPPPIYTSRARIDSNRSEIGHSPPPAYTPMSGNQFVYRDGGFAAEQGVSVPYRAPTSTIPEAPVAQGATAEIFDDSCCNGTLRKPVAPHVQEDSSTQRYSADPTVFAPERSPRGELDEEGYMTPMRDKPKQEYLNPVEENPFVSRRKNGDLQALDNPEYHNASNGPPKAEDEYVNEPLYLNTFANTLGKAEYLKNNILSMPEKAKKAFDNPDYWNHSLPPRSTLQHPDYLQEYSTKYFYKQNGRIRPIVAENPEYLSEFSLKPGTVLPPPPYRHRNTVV
Assay [19] shares this target. The conditions noted are these: at 1 µM.
Assay [20] concerns the target Tyrosine-protein kinase Fer (Homo sapiens) (UniProt P16591). The conditions noted are these: at 0.1 µM.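 Also: reported figures are averaged percent inhibition of FER.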

Sequence of Tyrosine-protein kinase Fer (Homo sapiens) (P16591 whole entry, looked up): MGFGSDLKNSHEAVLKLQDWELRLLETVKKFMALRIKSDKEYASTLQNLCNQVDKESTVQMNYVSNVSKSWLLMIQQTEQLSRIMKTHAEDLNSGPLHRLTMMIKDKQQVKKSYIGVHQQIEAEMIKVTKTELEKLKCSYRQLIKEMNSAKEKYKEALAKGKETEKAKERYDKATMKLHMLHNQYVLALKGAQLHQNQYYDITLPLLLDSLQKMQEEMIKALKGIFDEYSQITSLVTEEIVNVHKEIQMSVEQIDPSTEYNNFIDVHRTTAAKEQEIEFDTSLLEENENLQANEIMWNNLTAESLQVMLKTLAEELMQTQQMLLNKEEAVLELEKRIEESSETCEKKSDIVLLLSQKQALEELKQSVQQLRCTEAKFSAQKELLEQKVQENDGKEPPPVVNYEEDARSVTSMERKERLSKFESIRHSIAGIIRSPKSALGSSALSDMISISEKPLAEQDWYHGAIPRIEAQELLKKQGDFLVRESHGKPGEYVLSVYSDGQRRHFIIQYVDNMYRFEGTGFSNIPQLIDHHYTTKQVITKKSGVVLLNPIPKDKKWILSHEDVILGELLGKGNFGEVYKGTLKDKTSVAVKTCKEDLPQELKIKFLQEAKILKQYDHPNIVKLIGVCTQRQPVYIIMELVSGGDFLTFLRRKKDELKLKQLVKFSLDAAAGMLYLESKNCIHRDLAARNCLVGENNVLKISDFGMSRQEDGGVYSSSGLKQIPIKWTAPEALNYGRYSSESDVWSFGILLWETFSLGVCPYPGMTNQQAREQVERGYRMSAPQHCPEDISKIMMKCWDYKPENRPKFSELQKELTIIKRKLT
Sequence of Receptor tyrosine-protein kinase erbB-2 (Homo sapiens) (P04626 whole entry): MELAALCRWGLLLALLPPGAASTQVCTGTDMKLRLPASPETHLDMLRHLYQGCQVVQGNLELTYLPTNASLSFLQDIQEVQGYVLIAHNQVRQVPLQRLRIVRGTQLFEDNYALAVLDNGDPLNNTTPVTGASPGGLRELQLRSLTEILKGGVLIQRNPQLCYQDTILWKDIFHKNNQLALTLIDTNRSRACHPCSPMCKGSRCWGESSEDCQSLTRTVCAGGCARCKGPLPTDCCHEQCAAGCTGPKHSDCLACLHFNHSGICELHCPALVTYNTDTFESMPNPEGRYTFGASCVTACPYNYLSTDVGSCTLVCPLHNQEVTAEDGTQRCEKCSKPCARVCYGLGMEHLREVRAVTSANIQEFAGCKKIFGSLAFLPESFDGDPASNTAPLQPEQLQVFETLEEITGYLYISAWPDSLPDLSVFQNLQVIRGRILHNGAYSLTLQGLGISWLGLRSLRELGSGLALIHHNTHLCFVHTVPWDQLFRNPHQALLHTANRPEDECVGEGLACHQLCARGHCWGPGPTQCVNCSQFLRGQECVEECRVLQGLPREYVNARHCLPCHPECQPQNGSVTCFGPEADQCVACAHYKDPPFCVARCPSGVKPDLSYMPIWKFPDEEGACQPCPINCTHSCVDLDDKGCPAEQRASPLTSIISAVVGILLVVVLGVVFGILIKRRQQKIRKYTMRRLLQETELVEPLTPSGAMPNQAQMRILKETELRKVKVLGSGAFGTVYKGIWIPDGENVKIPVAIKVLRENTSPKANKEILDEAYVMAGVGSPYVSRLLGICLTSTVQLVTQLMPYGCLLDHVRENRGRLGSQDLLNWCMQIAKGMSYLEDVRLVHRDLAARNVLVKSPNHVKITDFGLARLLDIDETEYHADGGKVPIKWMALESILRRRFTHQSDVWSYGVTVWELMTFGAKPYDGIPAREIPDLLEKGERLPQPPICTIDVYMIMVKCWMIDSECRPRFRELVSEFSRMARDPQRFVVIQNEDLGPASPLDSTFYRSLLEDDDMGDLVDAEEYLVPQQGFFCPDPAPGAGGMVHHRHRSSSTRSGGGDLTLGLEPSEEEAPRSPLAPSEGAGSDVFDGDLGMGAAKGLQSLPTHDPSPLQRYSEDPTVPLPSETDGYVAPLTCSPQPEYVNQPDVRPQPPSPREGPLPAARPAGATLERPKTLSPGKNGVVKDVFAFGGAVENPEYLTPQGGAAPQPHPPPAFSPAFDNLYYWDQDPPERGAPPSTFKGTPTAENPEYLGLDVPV

For `c1ccc(-c2n[nH]cc2-c2ccnc(-c3ccc(OCCN4CCOCC4)cc3)c2)nc1`, the inhibition (as a rule, the change of the read-out against control, counted positive when it falls) in [1] is -0.63%; in assay [2], 1.82%; in [3], -2.02%; in assay [4], 4.75%; in assay [5], 2.42%; in assay [6], -1.39%. In addition, the inhibition in assay [7] is -0.22%; in assay [8], -5.11%; in assay [9], -9.05%; in assay [10], 0.38%; in assay [11] it was 5.59%; in [12], -5.09%. Moreover, the inhibition in assay [13] was -7.2%; in [14], -1.67%; in assay [15] it was 0.63%; in assay [16] it was -3.69%; in assay [17] it was -4.37%; in [18], 3.65%. The inhibition in [19] amounted to 2.65%; in assay [20] it was 7.06%.

With `CN(c1ccc(NC(=O)Nc2c(Cl)cccc2Cl)cc1)c1ccnc(Nc2cccc(CS(C)(=O)=O)c2)n1`, the inhibition in [1] was determined as 2.21%; in [2], 2.48%; in assay [3], 3.18%; in [4], 3.5%; in [5] it was 7.74%; in [6] it was 7.33%. Also, the inhibition in assay [7] was found to be 7.13%; in assay [8], 10.6%; in assay [9], 33.8%; in assay [10], 4.12%; in [11] it was 27.3%; in assay [12] it was 2.02%. The inhibition in [13] was determined as 4.62%; in assay [14] it was 2.86%; in [15] it was 8.72%; in assay [16], 1.88%; in [17], 7.2%; in assay [18], 11.2%. Further, the inhibition in [19] is 17.1%; in assay [20], 51.9%.

Consider `CCN(CC)Cc1ccc(Nc2nccc(-c3cnn4ncccc34)n2)cc1`, for which the inhibition is 1.33% in assay [1]; 0.05% in [2]; 4.64% in assay [3]; -3.31% in assay [4]; -5.2% in assay [5]; -1.76% in [6]. Further, the inhibition is 0.69% in assay [7]; 6.79% in assay [8]; 15.2% in [9]; 8.25% in assay [10]; 27.2% in assay [11]; -0.97% in [12]. In addition, the inhibition in assay [13] was determined as 0.55%; in assay [14], 1.62%; in assay [15] it was 8.4%; in assay [16], 3.58%; in [17] it was 3.96%; in [18], 1.52%. Besides, the inhibition is 5.17% in assay [19] and 3.88% in [20].
